# Experimental data from PubChem BioAssay AID588827 (Broad Institute, 2011).
# Screen size: about 2,400 compounds; about 20 (0.8%) were called active. About 19% were inconclusive and are not listed.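 How the source made its calls: active means fitted half-maximal concentration for signal decrease at or below twice the top tested dose, in every repeat run; inconclusive means repeat runs disagree, or flat partial inhibition, or poor fit; inactive means all runs flat, wrong-direction or potency beyond limit.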 Only a sample is shown. Results with a measured potency or affinity are listed apart.
# Assay: GFP reporter loss versus dox-driven RFP – NIH3T3 R4 cells, cherry-pick, set 4, dose response (AID 588827)
# Conditions: NIH3T3 R4 HSF-1 GFP reporter, heat shock, 48 h; series mostly up to 19.5 µM
row,Structure (SMILES),outcome
1,Nc1ncnc2oc(-c3ccco3)c(-c3ccco3)c12,inactive
2,CCN1CC2([N+](=O)[O-])C=CC(=O)C([N+](=O)[O-])(C1)C2CC(=O)c1ccccc1 (centres undefined),inactive
3,CCOC(=O)c1c(N)sc2c(O)c(Br)ccc12,inactive
4,Cc1[nH]c2ccccc2c1/C=C/c1nc2ccccc2c(=O)n1-c1cccc([N+](=O)[O-])c1,inactive
5,O=C(c1ccc([N+](=O)[O-])s1)N1CCN(c2cccc(Cl)c2)CC1,inactive
6,O=C(O)c1cccc(COc2ccc3c(c2)CCC3)c1,inactive
7,CC(C)c1ccc(-c2nc3ccccc3s2)cc1,inactive
8,CC1=Nc2ccc(C)c3nc(C)cc(c23)N1c1ccc(C)cc1,inactive
9,N#Cc1cc2c(nc1SCC(=O)N1CCOCC1)CCCCC2,inactive
10,COc1ccc(/C=C/C(=O)Oc2ccc(/C=N/NC(=O)COc3c(C)cccc3C)cc2)cc1,inactive
11,CCN(c1ccccc1)S(=O)(=O)c1cnc[nH]1,inactive
12,COc1ccccc1N=Nc1ccc(O)c2ncccc12,inactive
13,COc1cccc(NC(=O)Nc2nnc(Cc3ccccc3F)s2)c1,inactive
14,COc1ccccc1C(=O)NCCC(=O)NNC(=O)Cn1ccc(C(F)(F)F)n1,inactive
15,Nc1nc(Cl)nc2ccc(Br)cc12,inactive
16,CCN1CCN(/C=N/c2nc3c(s2)CCCC3)CC1,inactive
17,Cn1c(=O)c2c(nc(Oc3cccc(O)c3)n2C)n(C)c1=O,inactive
18,Cc1ccc(NC(=O)CCN2C(=O)C3CCCCC3C2=O)cc1[N+](=O)[O-] (centres undefined),inactive
19,O=C(CCCCCn1c(=S)[nH]c2cc3c(cc2c1=O)OCO3)N1CCN(C(=O)c2ccco2)CC1,inactive
20,CCCCOc1ccc(N=Cc2ccc[nH]2)cc1,inactive
21,CCOc1ccc(-c2nc(CSCC(=O)N3CCN(c4cccc(OC)c4)CC3)c(C)o2)cc1,inactive
22,O=C(NCCN1CCCCC1)Nc1ccccc1Cl,inactive
23,CCC1CCCCN1CCCNC(=O)CSc1nc2nc(C)c(Cc3ccc(C)cc3)c(C)n2n1 (centres undefined),inactive

row,Structure (SMILES),outcome
1,O=C(Nc1ccc2c(c1)ncn2C1CCCCC1)c1ccco1,inactive
2,CC(C)(C)c1ccc(C(=O)NC(=S)Nc2nc3c(s2)CCCC3)cc1,inactive
3,N#Cc1nc(-c2ccco2)oc1N1CCN(Cc2ccccc2)CC1,inactive
4,COc1ccc(S(=O)(=O)/C(C#N)=C/Nc2cccc(OC)c2)cc1,inactive
5,CCCC[C@@H]1C[C@H]1[C@@H](NC(=O)c1ccco1)c1ccc(Cl)cc1,inactive
6,Cc1ccc(C(=O)Nc2cccc(C(F)(F)F)c2)cc1NC(=O)c1ccno1,inactive
7,Fc1ccc(CO/N=C/C2=C(Cl)c3ccccc3CC2)cc1,inactive
8,COc1ccc(-n2c(C)c(C(C)=O)c(C(C)=O)c2C)cc1,inactive
9,CSc1ncccc1C(=O)N1CCCC(N2CCN(c3ccccc3F)CC2)C1 (centres undefined),inactive
10,CC(=O)N/C(=N\c1nc(C)cc(C)n1)Nc1ccc2ccccc2c1,inactive
11,Cc1ccc(/C=C(\NC(=O)c2ccccc2)C(=O)N2CCCC2C(=O)O)cc1 (centres undefined),inactive
12,COc1ccc(NC(=S)Nc2ccc(C)c(S(=O)(=O)N3CCCCC3)c2)cc1,inactive
13,Oc1ccccc1CNc1ccc(OC(F)(F)F)cc1,inactive
14,CCOc1c2ccc(C(=O)NCc3ccccc3OC)cc2nn1CC,inactive
15,CC(O/N=C\c1ccccc1O)C(=O)Nc1ccccc1C(=O)N1CCOCC1 (centres undefined),inactive
16,COc1cccc(N(C(=O)c2cccs2)c2nc3ccccc3s2)c1,inactive
17,CCOc1cc(C#N)c(NC(=O)c2cccnc2Cl)cc1OCC,inactive
18,C=CCSc1nc2ccccc2n1C(=O)/C=C/c1cc(OC)c(OC)c(OC)c1,inactive
19,O=C(Nc1ccc(N2CCCCC2)cc1)c1ccccn1,inactive
20,Cc1cc(C)c(N=C2SCC(=O)N2Cc2ccco2)c(C)c1,inactive
21,O=C(NC(=O)c1cccc(F)c1)OC[C@@H]1CCCN2CCCC[C@H]12,inactive
22,CCCCN(C(=O)COc1ccc(C)cc1OC)c1c(N)n(CCC)c(=O)[nH]c1=O,inactive
23,Cc1cc(C)c2c(c1)/C(=N/NS(=O)(=O)c1ccc(Br)cc1)CCC2,inactive

row,Structure (SMILES),outcome
1,Cc1ccc(N(C)C(=O)CN(C)S(=O)(=O)c2ccc3c(c2)n(C)c(=O)c(=O)n3C)cc1,inactive
2,CCC(=O)Nc1cc2nn(-c3ccc(C)cc3)nc2cc1C,inactive
3,O=C1C(Cc2ccccc2)Nc2ncnc(N3CCN(c4ccccc4)CC3)c2N1Cc1ccccc1 (centres undefined),inactive
4,O=C(CSC(=S)N1CCCCC1)Nc1ncc2c(n1)CCCC2=O,inactive
5,N#Cc1c(SCC(=O)Nc2nccs2)nc2c(c1-c1ccco1)CCCC2,inactive
6,CCN1C(=O)[C@H]2[C@@H](c3ccc(C)cc3)N3C(=O)N(c4ccc(C)cc4)C(=O)[C@@]3(C)[C@H]2C1=O,inactive
7,CC(C)Cc1csc(NC(=O)c2ccc(F)cc2)c1C(=O)O,inactive
8,CCOC(=O)c1ccc(NC(=S)NC(=O)C2CCCC2)cc1,inactive
9,CCOC(=O)c1ccc(Nc2ncnc3nc[nH]c23)cc1,inactive
10,COc1ccc(C(=O)N2CCN=C2SCc2cccnc2)cc1OC,inactive
11,COc1ccc(NC(C)=O)cc1NC(=O)CN1CCN(CC(=O)Nc2ccccc2Cl)CC1,inactive
12,CC1(C)CC(=O)C2=C(C1)N(Cc1ccccc1)C(=O)C2(NC(=O)C(C)(C)C)C(F)(F)F (centres undefined),inactive
13,Cc1ccc(C(=O)CSc2cnc3ccccc3n2)cc1C,inactive
14,C/C(=N\NC1=NCCN1)c1ccc(N)c([N+](=O)[O-])c1,inactive
15,Cc1ccc(OCC(=O)Nc2ccccc2C(=O)N2CCCCC2)cc1,inactive
16,CCN(CC)S(=O)(=O)c1cccc(NC(=O)CCNC(=O)NC23CC4CC(CC(C4)C2)C3)c1,inactive
17,Cc1cccc(CS(=O)(=O)Cc2ccc(C(=O)NCc3cccs3)o2)c1,inactive
18,CC(C)OCCCn1c(NN)nc2ccccc2c1=O,inactive
19,COc1nc(N)c(C#N)c(-c2ccc(N(C)CCC#N)cc2)c1C#N,inactive
20,CCCSc1nnc(CNS(=O)(=O)c2ccc(C)cc2)n1C,inactive
21,Cc1ccc(CSCC(=O)N(C)CC(=O)Nc2ccc(C)cc2)cc1,inactive
22,COc1ccc(O)c(-c2c(-c3ccc(Cl)cc3)n[nH]c2C)c1,inactive
23,COc1ccc(NCc2nnc(SCC(=O)Nc3cc(C(F)(F)F)ccc3Cl)o2)cc1,inactive
